The text below walks through data of publication PMC4552634, “A New Set of Chemical Starting Points with Plasmodium falciparum Transmission-Blocking Potential for Antimalarial Drug Discovery” (PLoS ONE, 2015).

In all, about 13,000 compounds went through this assay and about 3,200 (25%) showed an effect of 50% or more. This is one part of the list.

This assay concerns P. falciparum stage V gametocytes. Also noted: BacTiter-Glo ATP luminescence viability of purified stage V gametocytes in 384-well plates, per cent inhibition versus DMSO. The note with it: 48 h, 5 µM; inhibitor.
One may read the % Inhibition as the drop in the measured response relative to a control, in per cent. As to `O=C(/C=C/c1cccc(C(F)(F)F)c1)NCCCCCN1CCN(C(=O)Nc2ccc(Cl)c(Cl)c2)CC1` [TCMDC-135794], the “% Inhibition” value was -9.962%.

As for `COc1cc(C(=O)NC2CC(C)(C)N(C)C(C)(C)C2)ccc1-c1cc2cc(Cl)c(Cl)cc2[nH]1` [TCMDC-139227], the “% Inhibition” value is recorded as 47.65%.

`CC(=O)Oc1c(Cl)c(C)nc(C)c1-c1ccc(Oc2ccc(Cl)cc2)cc1` [TCMDC-137381]: the “% Inhibition” value amounted to 75.31%. Consider `O=C(O)C(F)(F)F.c1cncc(CCNCc2cccc(-c3ccc(-c4nc5ccccc5[nH]4)s3)c2)c1` [TCMDC-132877], for which the “% Inhibition” value is recorded as -12.84%.

In the case of `CC(C)CNCc1ccc(-c2cccc(CN(C(=O)NC3CCCCC3)C3CCN(Cc4ccccc4)CC3)c2)cc1` [TCMDC-140628], the “% Inhibition” value is recorded as 92.69%. In the case of `S=C(NN=Cc1ccccn1)Nc1ccc2c(c1)OCCO2` [TCMDC-132009] it was 95.93%; in that of `O=C(Cc1cccc(Cl)c1)Nc1cccc(-c2c[nH]c3nc(Nc4cccc(OCc5ccccc5)c4)ncc23)c1` [TCMDC-134680], -43.48%; in that of `CC(=O)CCc1ccc(OCCN(Cc2ccccc2C(F)(F)F)c2ccc(C#N)c(C(F)(F)F)c2)cc1` [TCMDC-135737], 23.15%. Under `O=C(/C=C/c1ccc(Cl)c(Cl)c1)Nc1cccc(CN2CCC(c3c[nH]c4ccc(O)cc34)CC2)c1` [TCMDC-139634] stands -96.41%; under `CCNc1cc(C)nc(Nc2ccc(NC(=O)Cc3ccc(OC)cc3)cc2)n1` [TCMDC-124983], 15.74%; under `O=C(Nc1cccc(CN2CCCN(Cc3ncc[nH]3)CC2)c1)c1ccc(Cl)c(Cl)c1` [TCMDC-141833], -19.06%.

`CCn1c(-c2nonc2N)nc2c(-c3cccc(NC(=O)Nc4ccccc4Cl)c3)ncc(OCCCN)c21` [TCMDC-136192]: the “% Inhibition” value came to 107.4%. Regarding `N#Cc1cccc(NC(=O)NC2CCN(CCCCCNC(=O)/C=C/c3ccc(Cl)c(Cl)c3)CC2)c1` [TCMDC-135706], the “% Inhibition” value is -58.78%. As to `Cc1nc(C)c(-c2ccc(Oc3ccc(OC(F)(F)F)cc3)cc2)c(OC(=O)c2ccc(CN(C)C)cc2)c1Cl` [TCMDC-137382], the “% Inhibition” value is on record as 68.19%. Under `Cc1ccc(/C=C/C(=O)NCCCCCN2CCC(c3c[nH]c4ccccc34)CC2)cc1` [TCMDC-139236] stands 53.65%; under `c1cncc(Oc2ccc(Nc3ccnc4cc(-c5cccc(CN6CCCCC6)c5)ccc34)cc2)c1` [TCMDC-138491], 61.6%. With `COc1cc2c(cc1S(=O)(=O)c1ccc(NC(=O)Nc3ccc(F)cc3)cc1)CCN(C)CC2` [TCMDC-141793], the “% Inhibition” value is 32.2%.

As for `COc1cccc(CNC(=O)c2cccc(-c3cccc(CN4CCC(N5CCCC5)CC4)c3)n2)c1` [TCMDC-134417], the “% Inhibition” value is 25.8%. In the case of `Fc1ccccc1CNc1ncc(-c2ccsc2)c(-c2nccs2)n1` [TCMDC-125366], the “% Inhibition” value was determined as 77.55%. In the case of `c1ccc(CN2CCC(NCc3ccc(-c4cncc5ccccc45)cc3)CC2)cc1` [TCMDC-134153] it was 14.12%; in that of `CC(C)c1ccc(S(=O)(=O)N(c2ccc3c(c2)OCO3)C2CCN(Cc3ccccc3)C2)cc1` (stereo not shown) [TCMDC-134099], -69.31%. On to `COc1ccc(CCNC(=O)c2ccc(-n3cc(NC(=O)c4cccnc4)cn3)cc2)cc1OC` [TCMDC-124665], for which the “% Inhibition” value was 38.46%. As to `O=C(CSc1nccn1C1CCCCC1)Nc1cc(C(F)(F)F)ccc1Cl` [TCMDC-124949], the “% Inhibition” value is given as 15.12%. In the case of `O=C(c1cccc(-c2cccc(-c3nc4cc(C(F)(F)F)ccc4[nH]3)c2)c1)N1CCCCC1CN1CCC(O)C1` (stereo not drawn) [TCMDC-132346] it was -18.68%. `O=c1cc(NCCCNCc2ccccc2-c2ccccc2)[nH]c2ccccc12` [TCMDC-139450]: the “% Inhibition” value was found to be -0.2545%. With `Cc1cc(C2CCN(CCCCNC(=O)c3ccc(-c4ccc(C(F)(F)F)cc4)cc3)CC2)c(C)cc1OCCO` [TCMDC-138798], the “% Inhibition” value is -10.99%. Consider `O=C(Nc1cc(=O)[nH]c2nc(-c3ccccc3)nn12)C1CCCCC1` [TCMDC-125474], for which the “% Inhibition” value came out at 2.661%. Under `Fc1ccc2cc(C=Cc3ccncc3)[nH]c2c1` [TCMDC-137494] stands -53.7%. Regarding `c1ccc(-c2cccnn2)cc1` [TCMDC-123929], the “% Inhibition” value came out at -43.62%. With `N#Cc1cccc(NC(=O)Nc2cccc(-c3cccc(-c4nc5ccc(F)cc5[nH]4)c3)c2)c1` [TCMDC-133197], the “% Inhibition” value was -38%.

For the compound `Cc1ccc(C(=O)N2CCN(Cc3nccs3)CC2)cc1` [TCMDC-140738], the “% Inhibition” value was 3.888%. As for `Cc1ccc(NC(=O)c2ccc3ncccc3c2)cc1OC1CCN(CCC(C)C)C1` (stereo not drawn) [TCMDC-133980], the “% Inhibition” value was found to be 9.414%. In the case of `CCN(CCCN1CCCCC1)c1cc(C)nc(Nc2ccc(Cl)cc2C)n1` [TCMDC-132447] it was 51.94%. For the compound `CO/C(=C\C=C\c1cc2cc(Cl)c(Cl)cc2[nH]1)C(=O)NCCCN1CCN(c2ccncc2)CC1` [TCMDC-139184], the “% Inhibition” value was 16.21%.

As to `CCc1c[nH]c2c(N3CCCCC3=O)cc(C(=O)N[C@@H](Cc3ccccc3)[C@H](O)CNCc3cccc(OC)c3)cc12` [TCMDC-134156], the “% Inhibition” value stood at 3.442%. Take `CC(Cc1ccc(CNC(=O)NCc2ccc(CC(C)NCCc3cccc(Cl)c3)cc2)cc1)NCCc1cccc(Cl)c1` (stereo not shown) [TCMDC-139648]: the “% Inhibition” value came out at 111.4%.

In the case of `COc1cccc(CCc2ccc(O)c3c2C[C@H]2C[C@H]4[C@H](N(C)C)C(=O)C(C(N)=O)=C(O)[C@@]4(O)C(=O)C2=C3O)c1` [TCMDC-138636], the “% Inhibition” value is on record as 7.419%. On to `Cc1nc(-c2ccc(-c3ccc(NC(=O)c4coc5ccc(N6CC(C)N(C)C(C)C6)cc45)cc3)c(C)c2)no1` (stereo not shown) [TCMDC-141233], for which the “% Inhibition” value is 92.65%. Under `CC(Oc1cc(-n2cnc3ccc(NC(=O)CCN4CCCCC4)cc32)sc1C(N)=O)c1ccccc1Cl` (stereo not drawn) [TCMDC-135370] stands 69.65%. For `CC(CN1CCN(C)CC1)C(=O)Nc1ccc(-c2cccc(-c3nc4ccc(F)cc4[nH]3)c2)cc1` (stereo not shown) [TCMDC-137143], the “% Inhibition” value was 97.96%. For the compound `CCCCCCN1CCC(NCc2ccc(CN(C)C)cc2)CC1` [TCMDC-141662], the “% Inhibition” value is 16.26%. As to `CC1CCC(NCc2c(O)ccc3ccccc23)CC1` (stereo not shown) [TCMDC-137602], the “% Inhibition” value is recorded as -21.28%. In the case of `CS(=O)(=O)CCNc1nccc(N2CCc3ncnc(Nc4ccc(OCc5cccc(F)c5)c(Cl)c4)c3C2)n1` [TCMDC-135425] it was 8.296%; in that of `Cc1nn(-c2ccc(Cl)cc2)c2[nH]c(CN3CCN(c4cccc(Cl)c4)CC3)cc(=O)c12` [TCMDC-124869], 23.11%; in that of `Cc1ccc([N+](=O)[O-])cc1NC(=O)N(CC(O)c1ccccc1)C1CCCCC1` (stereo not shown) [TCMDC-123672], 2.226%. Under `CC(C)N1CCC(NCc2ccc(-c3ccc(Cl)cc3)cc2)CC1` [TCMDC-141359] stands 35.52%; under `CN1CCCC(COc2cc3c(cc2Br)CCN3C(=O)Nc2ccc(-c3ccncc3)c(Cl)c2)C1` (stereo not shown) [TCMDC-139230], 96.61%; under `CC1CN(c2nc(NCCc3ccc(O)cc3)nc(NCc3ccccc3-c3ccc(C(F)(F)F)cc3)n2)CC(C)N1` (stereo not drawn) [TCMDC-138324], 26.39%.

Regarding `CC(C)(C)SC1SC(SC(C)(C)C)C(OC(=O)c2ccccc2)C(OC(=O)c2ccccc2)C1OC(=O)c1ccccc1` (stereo not shown) [TCMDC-131948], the “% Inhibition” value came to -26.61%. In the case of `Cc1ccc(NC(=S)N2CCCN(CCCCCNC(=O)/C=C/c3ccc(Cl)c(Cl)c3)CC2)cc1Cl` [TCMDC-135895] it was -0.4693%; in that of `c1ccc(COc2ccc(C3CCCCC3)cc2)nc1` [TCMDC-131330], 8.048%; in that of `O=C(Nc1ccc(Cl)cc1)Nc1cccc(CCNCc2ccccc2)c1` [TCMDC-141913], 74.03%. In the case of `O=C(O)C(F)(F)F.c1ccc(-n2ncc(CNCc3ccc(-c4cccc(-c5nc6ccccc6[nH]5)c4)cc3)n2)cc1` [TCMDC-132564] it was -40.42%; in that of `CC(C)(C)N1CCC(N(Cc2ccc(-c3ccc(C(F)(F)F)cc3)cc2)C(=O)Cn2c(CCc3cccc(F)c3F)cc(=O)c3cccnc32)CC1` [TCMDC-136011], 120.6%; in that of `O=C(Nc1cc(F)cc(F)c1)N1CCOC(CCN2CCC3(CCc4ccccc43)CC2)(c2ccc(Cl)c(Cl)c2)C1` (stereo not drawn) [TCMDC-135331], -8.718%. In the case of `COc1cc(C)nc2ccc(NC(=O)Nc3ccc4nc(C)cc(OC)c4c3)cc12` [TCMDC-139138] it was 8.428%. As for `O=C(Nc1ccc(Cl)c(C(F)(F)F)c1)N[C@H]1CCN(CCCCCNC(=O)C2CC2c2ccc(Cl)c(Cl)c2)C1` (stereo partly shown) [TCMDC-136274], the “% Inhibition” value turned out to be 80.05%. Under `CN1CCCN(c2ccnc3cc4c(cc23)N(C(=O)c2ccc(Cl)cc2Cl)CC4)CC1` [TCMDC-140241] stands 126.7%; under `O[C@@H](c1cc(C(F)(F)F)nc2c(C(F)(F)F)cccc12)[C@H]1CCCCN1` [TCMDC-124288], 25.8%; under `COc1ccc(CN(C)CCCc2ccc(NC(=O)Cc3ccc4nc(-c5ccccc5)ccc4c3)cc2)cc1OC` [TCMDC-131845], 17.3%. In the case of `Cc1ccc(Cn2cnc(N3CC(C)NC(C)C3)cc2=O)cc1NC(=O)Nc1ccc(-c2ccccc2)cc1` (stereo not drawn) [TCMDC-133371] it was 24.76%. Under `COc1ccc2nccc([C@@H](O)CN3CCC(NC(=O)/C=C/c4c[nH]c5c(C)cccc45)CC3)c2c1` [TCMDC-141000] stands -6.826%; under `Cc1cccc2nc(-c3cccc(-c4cccc(C(=O)N5CCCCC5CN5CCC(O)C5)c4)c3)[nH]c12` (stereo not drawn) [TCMDC-132347], 6.025%; under `CC(=O)c1c(Nc2c(C)cc(C)cc2C)oc(C)cc1=O` [TCMDC-125654], 7.725%. For the compound `CC(=O)c1cccc2cc(C(=O)NC3CCC(CCN4CCc5ccc(C#N)cc5C4)CC3)[nH]c12` (stereo not shown) [TCMDC-139192], the “% Inhibition” value is 14.52%.

As for `O=C(CSc1nn(-c2ccccc2)c(=S)s1)c1c[nH]c2ccccc12` [TCMDC-124894], the “% Inhibition” value was 95.1%. For the compound `O=S(=O)(Nc1cccc(CCN2CCC(N3CCCCC3)CC2)c1)c1ccc2c(c1)OCCO2` [TCMDC-134067], the “% Inhibition” value amounted to 55.86%. Under `COc1ccc2nccc([C@@H](O)CN3CCC(NCc4cc5sccc5nc4C(F)(F)F)CC3)c2c1` [TCMDC-141152] stands 4.239%; under `CCCc1cc(Cc2cnc(N)nc2N)cc(OCCCCCC(=O)O)c1OC` [TCMDC-137182], 2.989%. In the case of `COc1ccc2nc(C)cc(NN=Cc3cccc(Cl)c3)c2c1` [TCMDC-142077] it was 106.6%.
